# Source: article PMC7862700, “An all-to-all approach to the identification of sequence-specific readers for epigenetic DNA modifications on cytosine”
# Legend:
# Assay in all cases: DAPPL (digital affinity profiling via proximity ligation, sequencing); 10 mM Tris-HCl pH 7.5, 50 mM NaCl, 1 mM DTT, 4% glycerol, room temperature, 30 min; GST-TFs on glutathione beads, 16-mer random dsDNA library, 0.1% formaldehyde crosslink after washing; high values mean tight binding
# [1] = target: T1, FLI1 (Homo sapiens, UniProt Q01543 1-452); conditions: protein: recombinant; tags: N-terminal GST; dsDNA, one strand shown
# T1 sequence: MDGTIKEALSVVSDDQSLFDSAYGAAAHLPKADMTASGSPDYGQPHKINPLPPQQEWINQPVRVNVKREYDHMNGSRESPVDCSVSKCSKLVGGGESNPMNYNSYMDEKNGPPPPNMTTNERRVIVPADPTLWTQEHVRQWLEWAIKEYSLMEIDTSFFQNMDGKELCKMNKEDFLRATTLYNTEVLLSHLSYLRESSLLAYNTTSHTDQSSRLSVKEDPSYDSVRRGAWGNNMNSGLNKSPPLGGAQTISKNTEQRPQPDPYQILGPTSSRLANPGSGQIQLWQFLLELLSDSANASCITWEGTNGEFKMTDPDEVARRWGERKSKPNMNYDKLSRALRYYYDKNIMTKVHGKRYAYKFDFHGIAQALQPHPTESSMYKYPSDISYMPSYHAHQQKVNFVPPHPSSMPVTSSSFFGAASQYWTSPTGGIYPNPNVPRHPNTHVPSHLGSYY
# How it was run: (§1)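 Pools of DNA-barcoded human transcription factors, expressed in yeast as GST fusions on glutathione beads and combined with a tag-only sample, were incubated with 200 nmole of a 16-mer random double-stranded DNA library. Incubation took 30 min at room temperature in Tris/NaCl/DTT/glycerol buffer and was followed by washing, 0.1% formaldehyde crosslinking, proximity ligation (BsaI/T4 ligase, 1 h, 37 °C), PCR amplification and sequencing on an Illumina NextSeq500. Binding signal is the ratio of a hexamer's read frequency for a factor to its frequency for the tag-only sample.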
# [2] = target: T2, ELK1 (Homo sapiens, UniProt P19419 1-428); conditions: protein: recombinant; tags: N-terminal GST; dsDNA, one strand shown
# T2 sequence: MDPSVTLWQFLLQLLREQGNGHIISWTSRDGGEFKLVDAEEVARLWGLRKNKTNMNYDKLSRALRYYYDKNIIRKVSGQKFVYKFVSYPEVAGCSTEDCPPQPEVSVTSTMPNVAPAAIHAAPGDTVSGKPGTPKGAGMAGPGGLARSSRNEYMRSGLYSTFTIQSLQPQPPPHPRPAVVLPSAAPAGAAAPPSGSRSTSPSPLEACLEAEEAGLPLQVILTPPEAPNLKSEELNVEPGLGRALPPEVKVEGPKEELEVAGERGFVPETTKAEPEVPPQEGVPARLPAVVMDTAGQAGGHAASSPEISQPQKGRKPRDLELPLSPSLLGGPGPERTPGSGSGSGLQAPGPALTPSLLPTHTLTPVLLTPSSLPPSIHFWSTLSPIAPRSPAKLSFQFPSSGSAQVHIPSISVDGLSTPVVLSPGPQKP
# How it was run: as §1
# [3] = target: T3, GABPA (Homo sapiens, UniProt Q06546 1-454); conditions: protein: recombinant; tags: N-terminal GST; dsDNA, one strand shown
# T3 sequence: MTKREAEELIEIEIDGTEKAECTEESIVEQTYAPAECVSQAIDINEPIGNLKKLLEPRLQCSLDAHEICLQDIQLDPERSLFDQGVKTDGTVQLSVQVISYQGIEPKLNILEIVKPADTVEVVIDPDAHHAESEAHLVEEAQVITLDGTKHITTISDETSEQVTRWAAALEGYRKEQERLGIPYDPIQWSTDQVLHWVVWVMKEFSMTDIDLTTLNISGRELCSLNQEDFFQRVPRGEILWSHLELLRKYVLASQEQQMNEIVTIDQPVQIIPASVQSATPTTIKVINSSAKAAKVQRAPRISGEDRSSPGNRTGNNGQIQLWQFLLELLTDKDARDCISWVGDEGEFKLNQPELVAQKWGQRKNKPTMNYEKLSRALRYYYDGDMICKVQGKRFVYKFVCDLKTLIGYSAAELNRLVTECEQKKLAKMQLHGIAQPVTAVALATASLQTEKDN
# How it was run: as §1
# [4] = target: T4, ERG (Homo sapiens, UniProt P11308 1-479); conditions: protein: recombinant; tags: N-terminal GST; dsDNA, one strand shown
# T4 sequence: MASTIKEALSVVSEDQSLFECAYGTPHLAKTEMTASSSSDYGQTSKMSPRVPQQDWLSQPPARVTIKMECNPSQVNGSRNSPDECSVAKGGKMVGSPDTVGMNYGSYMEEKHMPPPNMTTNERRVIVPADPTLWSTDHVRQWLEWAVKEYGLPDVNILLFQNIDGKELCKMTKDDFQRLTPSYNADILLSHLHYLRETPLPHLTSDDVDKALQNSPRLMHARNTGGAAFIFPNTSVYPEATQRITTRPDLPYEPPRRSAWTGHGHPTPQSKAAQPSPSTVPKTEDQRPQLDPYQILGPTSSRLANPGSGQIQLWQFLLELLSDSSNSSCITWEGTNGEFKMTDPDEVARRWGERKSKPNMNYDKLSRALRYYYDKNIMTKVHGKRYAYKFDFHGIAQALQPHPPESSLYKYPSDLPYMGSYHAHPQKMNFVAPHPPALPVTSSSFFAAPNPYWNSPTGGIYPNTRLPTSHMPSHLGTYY
# How it was run: as §1
# [5] = target: ELF1 (Homo sapiens, UniProt P32519 1-619); conditions: protein: recombinant; tags: N-terminal GST; dsDNA, one strand shown
# Sequence of ELF1 (P32519 whole entry): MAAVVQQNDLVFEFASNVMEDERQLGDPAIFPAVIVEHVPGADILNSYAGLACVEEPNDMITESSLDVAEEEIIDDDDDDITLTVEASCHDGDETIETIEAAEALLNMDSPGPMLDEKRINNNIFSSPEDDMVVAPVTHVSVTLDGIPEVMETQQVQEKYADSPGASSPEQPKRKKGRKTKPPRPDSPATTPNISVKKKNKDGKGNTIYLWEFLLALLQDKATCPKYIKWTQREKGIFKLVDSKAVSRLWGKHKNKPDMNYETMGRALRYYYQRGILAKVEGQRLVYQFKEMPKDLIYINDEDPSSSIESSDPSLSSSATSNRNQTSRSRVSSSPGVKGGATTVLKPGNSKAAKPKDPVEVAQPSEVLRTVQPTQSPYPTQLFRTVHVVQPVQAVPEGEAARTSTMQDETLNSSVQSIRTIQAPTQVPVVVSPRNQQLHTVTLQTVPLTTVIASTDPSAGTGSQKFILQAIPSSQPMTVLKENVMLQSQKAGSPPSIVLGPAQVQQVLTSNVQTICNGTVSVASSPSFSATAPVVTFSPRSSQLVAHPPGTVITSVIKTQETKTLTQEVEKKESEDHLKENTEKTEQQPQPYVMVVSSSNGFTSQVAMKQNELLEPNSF
# How it was run: as §1
# [6] = target: T5, EHF (Homo sapiens, UniProt Q9NZC4 1-300); conditions: protein: recombinant; tags: N-terminal GST; dsDNA, one strand shown
# T5 sequence: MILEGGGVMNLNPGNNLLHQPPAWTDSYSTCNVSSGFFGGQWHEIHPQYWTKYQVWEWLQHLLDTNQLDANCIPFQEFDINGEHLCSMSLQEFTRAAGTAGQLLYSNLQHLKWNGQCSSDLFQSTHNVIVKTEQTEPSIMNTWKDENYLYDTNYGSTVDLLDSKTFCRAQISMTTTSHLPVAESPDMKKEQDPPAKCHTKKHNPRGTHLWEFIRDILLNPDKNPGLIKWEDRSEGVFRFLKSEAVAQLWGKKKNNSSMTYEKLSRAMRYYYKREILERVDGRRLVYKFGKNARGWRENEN
# How it was run: as §1
# [7] = target: SPI1 (Homo sapiens, UniProt P17947 1-270); conditions: protein: recombinant; tags: N-terminal GST; dsDNA, one strand shown
# How it was run: as §1
# [8] = target: SPIB (Homo sapiens, UniProt Q01892 1-262); conditions: protein: recombinant; tags: N-terminal GST; dsDNA, one strand shown
# Sequence of SPIB (Q01892 whole entry): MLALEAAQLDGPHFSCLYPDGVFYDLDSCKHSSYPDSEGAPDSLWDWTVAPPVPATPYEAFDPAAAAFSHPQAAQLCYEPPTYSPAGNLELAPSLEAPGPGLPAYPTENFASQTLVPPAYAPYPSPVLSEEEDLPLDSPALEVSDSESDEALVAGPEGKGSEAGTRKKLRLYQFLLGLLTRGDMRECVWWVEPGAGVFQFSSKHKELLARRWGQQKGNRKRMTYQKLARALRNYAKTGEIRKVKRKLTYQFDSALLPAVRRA
# How it was run: as §1
# [9] = target: T6, ELK3 (Homo sapiens, UniProt P41970 1-407); conditions: protein: recombinant; tags: N-terminal GST; dsDNA, one strand shown
# T6 sequence: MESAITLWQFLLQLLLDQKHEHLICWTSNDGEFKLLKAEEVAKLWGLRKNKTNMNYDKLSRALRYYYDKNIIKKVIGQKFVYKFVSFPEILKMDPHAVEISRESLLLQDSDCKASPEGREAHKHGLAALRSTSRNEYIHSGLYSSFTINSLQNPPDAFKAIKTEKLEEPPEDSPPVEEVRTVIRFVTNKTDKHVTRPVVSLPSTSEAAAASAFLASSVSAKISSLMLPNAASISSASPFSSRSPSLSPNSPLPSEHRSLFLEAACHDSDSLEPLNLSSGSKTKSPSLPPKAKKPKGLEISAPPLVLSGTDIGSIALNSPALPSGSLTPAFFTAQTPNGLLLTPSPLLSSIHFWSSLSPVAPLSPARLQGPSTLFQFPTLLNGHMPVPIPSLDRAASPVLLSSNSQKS
# How it was run: as §1
# [10] = target: T7, FEV (Homo sapiens, UniProt Q99581 1-238); conditions: protein: recombinant; tags: N-terminal GST; dsDNA, one strand shown
# T7 sequence: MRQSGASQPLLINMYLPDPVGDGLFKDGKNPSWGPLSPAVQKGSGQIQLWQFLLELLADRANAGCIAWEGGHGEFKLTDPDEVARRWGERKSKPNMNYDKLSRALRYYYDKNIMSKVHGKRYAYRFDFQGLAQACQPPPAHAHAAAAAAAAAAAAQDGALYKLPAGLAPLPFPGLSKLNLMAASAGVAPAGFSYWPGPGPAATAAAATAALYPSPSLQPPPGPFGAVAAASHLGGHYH
# How it was run: as §1
# [11] = target: ETV5 (Homo sapiens, UniProt P41161 1-510); conditions: protein: recombinant; tags: N-terminal GST; dsDNA, one strand shown
# Sequence of ETV5 (P41161 whole entry): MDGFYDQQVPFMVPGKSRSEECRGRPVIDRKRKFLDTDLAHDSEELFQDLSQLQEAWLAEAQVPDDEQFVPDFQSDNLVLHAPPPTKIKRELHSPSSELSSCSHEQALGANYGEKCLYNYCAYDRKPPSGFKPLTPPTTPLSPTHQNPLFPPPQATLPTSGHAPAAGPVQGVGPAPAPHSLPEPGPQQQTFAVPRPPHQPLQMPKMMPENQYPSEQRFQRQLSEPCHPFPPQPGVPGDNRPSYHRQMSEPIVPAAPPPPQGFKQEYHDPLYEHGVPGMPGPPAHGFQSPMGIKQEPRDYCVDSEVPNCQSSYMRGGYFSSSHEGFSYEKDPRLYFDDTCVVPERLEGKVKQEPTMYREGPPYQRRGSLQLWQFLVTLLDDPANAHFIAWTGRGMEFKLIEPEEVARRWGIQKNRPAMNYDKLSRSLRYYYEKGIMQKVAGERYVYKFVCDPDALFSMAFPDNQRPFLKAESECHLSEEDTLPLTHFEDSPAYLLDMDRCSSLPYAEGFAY
# How it was run: as §1
# [12] = target: HSF1 (Homo sapiens, UniProt Q00613 1-529); conditions: protein: recombinant; tags: N-terminal GST; chain copies: 3; dsDNA, one strand shown
# Sequence of HSF1 (Q00613 whole entry): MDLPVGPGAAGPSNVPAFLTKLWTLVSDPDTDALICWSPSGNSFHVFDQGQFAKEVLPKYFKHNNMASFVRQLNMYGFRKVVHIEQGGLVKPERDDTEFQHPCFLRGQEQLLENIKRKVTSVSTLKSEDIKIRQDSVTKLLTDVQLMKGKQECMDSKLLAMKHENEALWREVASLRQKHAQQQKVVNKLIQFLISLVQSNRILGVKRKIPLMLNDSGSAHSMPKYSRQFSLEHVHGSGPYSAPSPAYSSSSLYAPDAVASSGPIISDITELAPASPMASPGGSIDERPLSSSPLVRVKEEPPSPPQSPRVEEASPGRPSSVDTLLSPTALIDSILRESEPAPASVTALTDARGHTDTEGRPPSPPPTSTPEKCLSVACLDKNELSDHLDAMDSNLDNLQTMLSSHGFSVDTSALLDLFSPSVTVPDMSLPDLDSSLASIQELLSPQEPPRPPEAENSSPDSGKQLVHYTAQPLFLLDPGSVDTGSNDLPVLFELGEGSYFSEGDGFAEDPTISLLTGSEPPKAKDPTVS
# How it was run: as §1
# [13] = target: T8, SPIC (Homo sapiens, UniProt Q8N5J4 1-248); conditions: protein: recombinant; tags: N-terminal GST; dsDNA, one strand shown
# T8 sequence: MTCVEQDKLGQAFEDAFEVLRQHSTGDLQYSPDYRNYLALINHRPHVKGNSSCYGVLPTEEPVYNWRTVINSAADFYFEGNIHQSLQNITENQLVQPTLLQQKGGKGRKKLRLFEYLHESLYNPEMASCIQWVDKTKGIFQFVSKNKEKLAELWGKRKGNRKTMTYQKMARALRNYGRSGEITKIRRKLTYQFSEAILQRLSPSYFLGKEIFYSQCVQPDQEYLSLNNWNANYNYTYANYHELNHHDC
# How it was run: as §1
# [14] = target: ELF4 (Homo sapiens, UniProt Q99607 1-663); conditions: protein: recombinant; tags: N-terminal GST; dsDNA, one strand shown
# Sequence of ELF4 (Q99607 whole entry): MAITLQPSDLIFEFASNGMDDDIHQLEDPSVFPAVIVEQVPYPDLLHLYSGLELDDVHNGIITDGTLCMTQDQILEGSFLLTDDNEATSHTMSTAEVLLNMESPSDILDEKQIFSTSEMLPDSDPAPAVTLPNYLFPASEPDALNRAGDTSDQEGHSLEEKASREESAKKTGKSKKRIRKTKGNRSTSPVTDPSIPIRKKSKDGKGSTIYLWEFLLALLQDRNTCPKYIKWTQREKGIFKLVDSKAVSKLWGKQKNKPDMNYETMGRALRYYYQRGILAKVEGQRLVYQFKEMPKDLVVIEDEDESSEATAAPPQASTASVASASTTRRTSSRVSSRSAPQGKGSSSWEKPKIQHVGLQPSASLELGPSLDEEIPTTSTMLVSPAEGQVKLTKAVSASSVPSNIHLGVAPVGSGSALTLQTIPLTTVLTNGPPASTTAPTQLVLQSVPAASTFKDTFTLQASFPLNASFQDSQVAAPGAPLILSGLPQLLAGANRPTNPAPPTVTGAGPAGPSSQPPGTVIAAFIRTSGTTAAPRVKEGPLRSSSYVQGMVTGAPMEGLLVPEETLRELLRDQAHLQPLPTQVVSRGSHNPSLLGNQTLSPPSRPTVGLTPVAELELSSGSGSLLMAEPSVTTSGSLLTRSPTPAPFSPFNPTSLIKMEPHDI
# How it was run: as §1
# [15] = target: T9, ELK4 (Homo sapiens, UniProt P28324-2 1-405); conditions: protein: recombinant; tags: N-terminal GST; dsDNA, one strand shown
# T9 sequence: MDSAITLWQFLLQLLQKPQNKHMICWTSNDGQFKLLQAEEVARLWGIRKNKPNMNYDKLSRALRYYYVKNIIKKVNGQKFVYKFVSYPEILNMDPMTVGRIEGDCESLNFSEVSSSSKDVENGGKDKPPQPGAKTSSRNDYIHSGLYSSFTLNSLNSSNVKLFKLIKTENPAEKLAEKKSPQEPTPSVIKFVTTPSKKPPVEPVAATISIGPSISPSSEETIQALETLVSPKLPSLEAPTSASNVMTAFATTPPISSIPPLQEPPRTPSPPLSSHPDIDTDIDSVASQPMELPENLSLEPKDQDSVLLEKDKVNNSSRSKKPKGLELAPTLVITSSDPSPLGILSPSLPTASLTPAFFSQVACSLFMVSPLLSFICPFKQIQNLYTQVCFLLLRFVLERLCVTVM
# How it was run: as §1
# [16] = target: T10, ETV2 (Homo sapiens, UniProt O00321 1-342); conditions: protein: recombinant; tags: N-terminal GST; dsDNA, one strand shown
# T10 sequence: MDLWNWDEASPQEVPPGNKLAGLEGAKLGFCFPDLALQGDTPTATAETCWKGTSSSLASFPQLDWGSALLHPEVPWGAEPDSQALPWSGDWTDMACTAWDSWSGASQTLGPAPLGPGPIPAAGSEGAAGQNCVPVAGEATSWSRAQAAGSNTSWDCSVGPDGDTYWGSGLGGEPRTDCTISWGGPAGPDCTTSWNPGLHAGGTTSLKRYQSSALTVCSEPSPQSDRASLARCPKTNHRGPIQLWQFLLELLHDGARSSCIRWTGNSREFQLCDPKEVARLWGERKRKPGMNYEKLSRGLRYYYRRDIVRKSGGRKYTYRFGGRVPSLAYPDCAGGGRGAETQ
# How it was run: as §1
# [17] = target: T11, ELF3 (Homo sapiens, UniProt P78545 1-371); conditions: protein: recombinant; tags: N-terminal GST; dsDNA, one strand shown
# T11 sequence: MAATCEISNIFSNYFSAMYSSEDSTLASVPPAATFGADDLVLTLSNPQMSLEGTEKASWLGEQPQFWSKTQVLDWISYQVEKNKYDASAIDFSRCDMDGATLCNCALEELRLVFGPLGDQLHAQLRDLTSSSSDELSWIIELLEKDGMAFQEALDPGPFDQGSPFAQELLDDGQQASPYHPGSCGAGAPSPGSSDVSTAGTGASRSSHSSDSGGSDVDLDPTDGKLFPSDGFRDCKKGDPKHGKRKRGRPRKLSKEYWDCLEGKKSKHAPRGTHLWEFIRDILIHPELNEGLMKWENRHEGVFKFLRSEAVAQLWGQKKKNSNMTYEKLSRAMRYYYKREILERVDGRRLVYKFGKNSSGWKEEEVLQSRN
# How it was run: as §1
# [18] = target: CRX (Homo sapiens, UniProt O43186 1-299); conditions: protein: recombinant; tags: N-terminal GST; dsDNA, one strand shown
# Sequence of CRX (O43186 whole entry): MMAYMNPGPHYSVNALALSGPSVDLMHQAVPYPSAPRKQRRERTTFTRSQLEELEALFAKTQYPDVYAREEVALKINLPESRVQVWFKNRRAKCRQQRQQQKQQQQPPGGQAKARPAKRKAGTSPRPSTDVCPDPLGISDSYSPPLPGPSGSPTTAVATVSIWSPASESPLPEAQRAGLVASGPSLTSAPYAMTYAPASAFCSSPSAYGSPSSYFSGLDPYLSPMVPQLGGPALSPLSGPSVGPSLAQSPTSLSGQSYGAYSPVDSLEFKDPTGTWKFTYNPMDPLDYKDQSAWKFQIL
# How it was run: as §1
# [19] = target: ETV1 (Homo sapiens, UniProt P50549 1-477); conditions: protein: recombinant; tags: N-terminal GST; dsDNA, one strand shown
# Sequence of ETV1 (P50549 whole entry): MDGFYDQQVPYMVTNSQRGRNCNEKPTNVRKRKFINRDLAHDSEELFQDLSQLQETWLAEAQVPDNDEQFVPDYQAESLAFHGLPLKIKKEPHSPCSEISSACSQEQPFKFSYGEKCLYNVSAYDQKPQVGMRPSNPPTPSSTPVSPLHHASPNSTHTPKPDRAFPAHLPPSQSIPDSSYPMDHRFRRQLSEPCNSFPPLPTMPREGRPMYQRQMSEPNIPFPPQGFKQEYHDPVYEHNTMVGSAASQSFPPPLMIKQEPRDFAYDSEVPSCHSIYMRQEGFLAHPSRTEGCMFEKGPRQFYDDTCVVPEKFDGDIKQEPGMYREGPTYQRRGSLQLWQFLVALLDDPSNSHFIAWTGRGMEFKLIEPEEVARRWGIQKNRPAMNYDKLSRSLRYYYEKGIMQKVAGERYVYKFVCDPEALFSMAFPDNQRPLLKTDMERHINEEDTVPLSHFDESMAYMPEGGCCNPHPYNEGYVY
# How it was run: as §1
sequence,measurement,setting,value
TGCTCC,binding signal,[1],"1.53 fold enrichment (6-mer frequency, TF over GST control)"
same,binding signal,[2],"1.41 fold enrichment (6-mer frequency, TF over GST control)"
same,binding signal,[3],"1.45 fold enrichment (6-mer frequency, TF over GST control)"
same,binding signal,[4],"1.37 fold enrichment (6-mer frequency, TF over GST control)"
same,binding signal,[5],"1.31 fold enrichment (6-mer frequency, TF over GST control)"
same,binding signal,[6],"1.46 fold enrichment (6-mer frequency, TF over GST control)"
same,binding signal,[7],"1.38 fold enrichment (6-mer frequency, TF over GST control)"
same,binding signal,[8],"1.41 fold enrichment (6-mer frequency, TF over GST control)"
same,binding signal,[9],"1.38 fold enrichment (6-mer frequency, TF over GST control)"
same,binding signal,[10],"1.38 fold enrichment (6-mer frequency, TF over GST control)"
same,binding signal,[11],"1.42 fold enrichment (6-mer frequency, TF over GST control)"
same,binding signal,[12],"1.27 fold enrichment (6-mer frequency, TF over GST control)"
same,binding signal,[13],"1.45 fold enrichment (6-mer frequency, TF over GST control)"
same,binding signal,[14],"1.41 fold enrichment (6-mer frequency, TF over GST control)"
same,binding signal,[15],"1.41 fold enrichment (6-mer frequency, TF over GST control)"
same,binding signal,[16],"1.48 fold enrichment (6-mer frequency, TF over GST control)"
same,binding signal,[17],"1.47 fold enrichment (6-mer frequency, TF over GST control)"
same,binding signal,[18],"1.12 fold enrichment (6-mer frequency, TF over GST control)"
same,binding signal,[19],"1.31 fold enrichment (6-mer frequency, TF over GST control)"
